Source: PubChem BioAssay
This is a sample that favours compounds with a hit; in the whole collection about 21% have one here.
Pf growth 48h: inhibits P. falciparum growth in the first generation, 48 h; hit rate 5.9% among 310,000; P. falciparum luciferase growth in erythrocytes, 48 h; Potency, µM (top dose mostly 28.7 µM), most hits filed as inhibitors; AID 504832
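Here the parasites carry a stable luciferase gene and grow inside erythrocytes in Albumax-based RPMI medium with compound for one erythrocytic cycle. Activity is scored as loss of luminescent signal.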
Shiga toxin inh: inhibitors of Shiga toxin in Vero cells | Vero cells, Shiga toxin protein synthesis inhibition reporter | inhibition, % at 38.7 µM | hit rate 9.2% among 290,000; in the data active = inhibition mostly above about 28%, no sharp cut-off; inactive = mostly below about 43%
Cycloheximide cs: affects cycloheximide protein synthesis inhibition readout, counter-screen; cell reporter, cycloheximide protein synthesis inhibition counterscreen; max response, %; hit rate 12% among 300,000; in the data active = max response mostly above about 13%, no sharp cut-off; inactive = mostly below about 14%; note: read at 38.3 µM for the half of the compounds with a filed dose
Pf growth 96h: P. falciparum growth inhibition at 96 hour, primary screen for plastid delayed-death inhibitors; hit rate 6.9% among 320,000; P. falciparum luciferase reporter growth, 96 h; Potency, µM (top dose mostly 28.7 µM), actives largely listed as inhibitors; AID 504834
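Luminescence readout: decreased luciferase signal marks inhibited growth of reporter-expressing P. falciparum in infected red cells (2% hematocrit, 0.05% parasitemia final), exposed to compound two generations (96 h, 37 C, 5% CO2).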
A number is an active result; [ ] = remark or other dose. Unless noted, calls come from the whole dose curve; as a rule, active = well fitted inhibition curve with a large enough effect; inconclusive = small, poorly fitted or top-dose-only effect, or another doubt; inactive = no such curve, though single readings can be large or run the other way.

How did CCN1CCCc2cc(CN(CCN3CCOCC3)C(=S)Nc3ccc(OC)c(Cl)c3)ccc21 do in these assays?
Pf growth 48h: inconclusive; Shiga toxin inh: inactive; Cycloheximide cs: inactive; Pf growth 96h: 18.5µM

What do the screens show for `O=C(NC(=S)Nc1ccccc1N1CCCC1)c1ccccc1[N+](=O)[O-]`?
Pf growth 48h: inconclusive; Shiga toxin inh: inactive; Cycloheximide cs: inactive; Pf growth 96h: inactive

How did CSc1nsc(SCC(=O)Nc2ccccc2)n1 do in these assays?
Pf growth 48h: inactive; Shiga toxin inh: inactive; Cycloheximide cs: 40; Pf growth 96h: inactive

Results for CN1C(=S)SC2CS(=O)(=O)CC21 (stereo unspecified) ?
Pf growth 48h: inactive; Shiga toxin inh: inactive; Cycloheximide cs: inactive; Pf growth 96h: inactive

How did O=[N+]([O-])c1cccc(N=Cc2sc3ccccc3c2O)c1 do in these assays?
Pf growth 48h: inactive; Shiga toxin inh: 86; Cycloheximide cs: 38; Pf growth 96h: inactive

What do the screens show for `COc1ccc(-n2c(=S)[nH]c3cc(C(=O)NCCCN4CCOCC4)ccc3c2=O)cc1OC`?
Pf growth 48h: inactive; Shiga toxin inh: inactive; Cycloheximide cs: inactive; Pf growth 96h: inactive

Results for COc1ccc(COc2cc(-c3cccc(OC)c3)nc3ccc(NC(=O)c4ccc(N(C)C)cc4)cc23)cc1 ?
Pf growth 48h: 2.3µM; Shiga toxin inh: inactive; Cycloheximide cs: inactive; Pf growth 96h: 2.9µM

What do the screens show for `Cc1ccc(NC(=O)COc2ccccc2)cc1Cl`?
Pf growth 48h: inconclusive; Shiga toxin inh: 102.0; Cycloheximide cs: 16.9; Pf growth 96h: inactive

Results for O=C(NCC1CCN(C(=O)c2ccc([N+](=O)[O-])cc2)CC1)C(=O)Nc1ccccc1 ?
Pf growth 48h: inactive; Shiga toxin inh: inactive; Cycloheximide cs: inactive; Pf growth 96h: 15µM

What do the screens show for `CC(NC(=O)Nc1ccccc1)C(c1cccs1)N1CCN(C)CC1` (stereo unspecified)?
Pf growth 48h: inactive; Shiga toxin inh: inactive; Cycloheximide cs: inactive; Pf growth 96h: inactive

What do the screens show for `C=CCN1C(=O)c2ccc(C(=O)N3CCN(S(=O)(=O)c4ccccc4Br)CC3)cc2C1=O`?
Pf growth 48h: inactive; Pf growth 96h: inactive

What do the screens show for `O=c1[nH]nc(SCCS(=O)(=O)c2ccc(F)cc2)n1-c1ccccc1`?
Pf growth 48h: inconclusive; Shiga toxin inh: inactive; Cycloheximide cs: 12; Pf growth 96h: inactive

Results for CC(=O)NS(=O)(=O)c1ccc(NC(=O)c2ccccn2)cc1 ?
Pf growth 48h: inactive; Shiga toxin inh: inactive; Cycloheximide cs: inactive; Pf growth 96h: inactive

What do the screens show for `Cc1ccc(-c2cc(NC(=O)CCl)n(-c3ccccc3)n2)cc1`?
Pf growth 48h: inactive; Shiga toxin inh: inactive; Cycloheximide cs: 53; Pf growth 96h: inactive[5.75 µM]

What do the screens show for `Cc1c(NC(=O)NCCN2C(=O)C3C4C=CC(C4)C3C2=O)c(=O)n(-c2ccccc2)n1C` (stereo unspecified)?
Shiga toxin inh: inactive; Cycloheximide cs: inactive; Pf growth 96h: 14.7µM

What do the screens show for `CCCNC(=O)c1c[nH]c2ccc(S(=O)(=O)N(C)c3ccc(OCC)cc3)cc2c1=O`?
Pf growth 48h: 11.7µM; Shiga toxin inh: inactive; Cycloheximide cs: inactive; Pf growth 96h: inactive

What do the screens show for `O=C(NCCc1ccccc1)c1ccc(Cl)c(S(=O)(=O)N2CCCC2)c1`?
Pf growth 48h: inactive; Shiga toxin inh: inactive; Cycloheximide cs: inactive; Pf growth 96h: 10µM

How did O=C(Nc1ccc2c(c1)OCO2)C1CCN(S(=O)(=O)c2ccc3c(c2)OCCO3)CC1 do in these assays?
Pf growth 48h: inconclusive; Shiga toxin inh: inactive; Cycloheximide cs: inactive; Pf growth 96h: inactive

What do the screens show for `CN(Cc1cccc(F)c1)C(=O)CNS(=O)(=O)c1ccc2ccccc2c1`?
Pf growth 48h: inactive; Shiga toxin inh: inactive; Cycloheximide cs: inactive; Pf growth 96h: inactive

How did CCOc1ccc(Cn2ccnc2)cc1[N+](=O)[O-] do in these assays?
Pf growth 48h: inactive; Shiga toxin inh: inactive; Cycloheximide cs: inactive; Pf growth 96h: inactive

What do the screens show for `CCN1CCN(Cc2nnc(-c3ccccc3)o2)CC1`?
Pf growth 48h: inactive; Shiga toxin inh: inactive; Cycloheximide cs: inactive; Pf growth 96h: inactive

Results for O=C(CNC(=O)c1cccs1)c1ccc([N+](=O)[O-])cc1 ?
Pf growth 48h: inactive; Shiga toxin inh: 91.8; Cycloheximide cs: 23.1; Pf growth 96h: inactive

Results for COc1ccc(C2(O)CCN(CC(=O)Nc3nc(-c4ccccc4)cs3)CC2)cc1 ?
Pf growth 48h: inconclusive; Shiga toxin inh: inactive; Cycloheximide cs: inactive; Pf growth 96h: inactive

What do the screens show for `O=C(NC(=S)N1CCCC1)c1ccccc1F`?
Pf growth 48h: inactive; Pf growth 96h: inactive

What do the screens show for `COc1ccc(NC(=O)n2ncc3cc(Cl)ccc32)cc1OC`?
Pf growth 48h: inactive; Shiga toxin inh: 56; Cycloheximide cs: 47; Pf growth 96h: inactive

Results for CCCCN(CC(=O)NC1CCCC1)C(=O)C(=O)Nc1ccc2c(c1)OCCO2 ?
Pf growth 48h: inactive; Shiga toxin inh: inactive; Cycloheximide cs: inactive; Pf growth 96h: inactive

What do the screens show for `Cc1[nH]nc2c1C1(C(=O)N(Cc3ccc(Cl)cc3)c3ccccc31)C(C#N)=C(N)O2` (stereo unspecified)?
Pf growth 48h: 13.1µM; Shiga toxin inh: inactive; Cycloheximide cs: inactive; Pf growth 96h: inactive

How did COc1ccc(CNc2ccccn2)c(O)c1 do in these assays?
Pf growth 48h: inactive; Shiga toxin inh: 48; Cycloheximide cs: 20; Pf growth 96h: inconclusive

Results for CN1C2CCC1CC(NC(=O)c1cc(Cl)cc3[nH]cnc13)C2 (stereo unspecified) ?
Pf growth 48h: inconclusive; Cycloheximide cs: inactive; Pf growth 96h: inconclusive

How did O=C(N/N=C/c1cc(Cl)ccc1O)c1cccnc1 do in these assays?
Pf growth 48h: 3.3µM; Shiga toxin inh: inactive; Cycloheximide cs: 13; Pf growth 96h: inconclusive

How did COCCNC(=O)c1cc(-c2ccc3c(c2)OCO3)on1 do in these assays?
Pf growth 48h: inactive; Shiga toxin inh: 98; Cycloheximide cs: 29; Pf growth 96h: inactive

How did CC(=O)Nc1ccc(NC(=O)C(=O)N/N=C/c2cccnc2)cc1 do in these assays?
Pf growth 48h: inactive; Shiga toxin inh: inactive; Cycloheximide cs: inactive; Pf growth 96h: inactive

What do the screens show for `COc1ccc(C(c2nnnn2C2CCCC2)N2CCc3ccccc3C2)cc1OC` (stereo unspecified)?
Pf growth 48h: 3.7µM; Shiga toxin inh: inactive; Cycloheximide cs: inactive; Pf growth 96h: inactive

What do the screens show for `CCOC(=O)c1ccc(NC(=O)CSc2nc(SC)ns2)cc1`?
Pf growth 48h: inactive; Shiga toxin inh: 60; Cycloheximide cs: 48; Pf growth 96h: inconclusive

Results for Cc1nn(Cc2ccccc2)c2sc(C(=O)N3CCN(Cc4ccc5c(c4)OCO5)CC3)cc12 ?
Pf growth 48h: 10.4µM; Shiga toxin inh: inactive; Cycloheximide cs: inactive; Pf growth 96h: inconclusive

Results for CCOC(=O)C1=C([Si](C)(C)C)c2ccccc2N(S(=O)(=O)C(F)(F)F)C1C(=O)OCC (stereo unspecified) ?
Shiga toxin inh: inactive; Cycloheximide cs: inactive
